HCMV antiviral = inhibitors of human cytomegalovirus; HFF cells, HCMV-luciferase reporter, 72 h; hits give low values; activity change, negative = inhibition, % at 57.5 µM; hit rate 4.5% among 410,000; AID 1259415; in the data active = activity change below about -60%; inconclusive = no clear call, values can overlap the other calls; inactive = above about -39%; note: % is set by controls: 0 for no effect and ±100 for the full control effect
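Human foreskin fibroblasts infected with luciferase-reporter HCMV at MOI 1 PFU/cell, compounds at two doses. Luciferase measured 72 h post infection; normalized to buffer-only basal and Salinomycin (10uM) controls.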
Pf growth 48h = P. falciparum growth inhibition at 48 hours (one generation) | Potency, µM (highest dose often 28.7 µM), without a hit: top-dose activity change, negative = inhibition, actives largely listed as inhibitors | hit rate 5.9% among 310,000 | AID 504832 | P. falciparum luciferase growth in erythrocytes, 48 h; note: potency is the fitted concentration of half-maximal effect; % is set by controls: 0 for no effect and ±100 for the full control effect
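Here the parasites carry a stable luciferase gene and grow inside erythrocytes in Albumax-based RPMI medium with compound for one erythrocytic cycle. Activity is scored as loss of luminescent signal.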
Lassa entry inh = inhibitors of Lassa virus binding or cell entry. Lassa virus pseudotype entry inhibition, cell reporter. Potency, µM (highest dose often 37.9 µM), inactives show top-dose activity change, negative = inhibition, hits mostly inhibitors. hit rate 1.2% among 300,000. AID 540256; calls by dose curve; tested in HEK293 cells; note: potency is the fitted concentration of half-maximal effect; % is set by controls: 0 for no effect and ±100 for the full control effect; nearly all actives have a fitted effect of over 50% in size
HCV inh = inhibitors of hepatitis C virus infection; Huh7.5.1 HCVcc-Cre infection, luciferase reporter, 44 h; Potency, µM (highest dose often 41.8 µM), without a hit: top-dose activity change, negative = inhibition, actives largely listed as inhibitors; hit rate 3.4% among 340,000; note: potency is the fitted concentration of half-maximal effect; % is set by controls: 0 for no effect and ±100 for the full control effect
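Seed cells (1,000/well) for 4 h; treat with compound and infect with HCVcc-Cre, moi about 0.5. Incubate 44 h, then detect luciferase activity.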
Pf growth 96h = inhibits malaria parasite growth, 96 h | Potency, µM (doses to about 28.7 µM), for inactives: top-dose activity change, negative = inhibition, most hits filed as inhibitors | P. falciparum luciferase reporter growth, 96 h | AID 504834 | hit rate 6.9% among 320,000; note: potency is the fitted concentration of half-maximal effect; % is set by controls: 0 for no effect and ±100 for the full control effect
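P. falciparum expressing integrated firefly luciferase grown in erythrocytes (2% hematocrit, 0.05% parasitemia final) with compounds for 96 hours at 37 C, 5% CO2. Growth inhibition read as loss of luminescence after adding luciferase detection reagent.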
Marburg entry inh = blocks Marburg virus binding to or entry into cells; Marburg virus pseudotyped entry inhibition, cell reporter; Potency, µM (doses to about 37.8 µM), for the others: at the highest dose activity change, negative = inhibition, usual class: inhibitors; hit rate 1.8% among 300,000; AID 540276; calls by dose curve; tested in HEK293 cells; note: potency is the fitted concentration of half-maximal effect; % is set by controls: 0 for no effect and ±100 for the full control effect
HCV inh confirm = confirmation of hepatitis C virus inhibitors; HCVcc-Cre infectious virus cell assay, luciferase, inhibition; shares compounds with HCV inh; hit rate 78% among 640; Potency, µM (highest dose often 41.8 µM), without a hit: top-dose activity, negative = inhibition, hits mostly inhibitors; AID 720575; note: potency is the fitted concentration of half-maximal effect; nearly all actives have a fitted effect of over 80% in size
HCV cytotox = counter-screen for HCV inhibitors: host cell cytotoxicity | Potency, µM (series often up to 41.8 µM), inactives show at the top dose activity change, negative = cytotoxicity, most hits filed as inhibitors | hit rate 22% among 640 | shares compounds with HCV inh | HCV host cell line cytotoxicity counterscreen | AID 720576;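 note: potency is the fitted concentration of half-maximal effect; 44 h compound exposure; % is set by controls: 0 for no effect and ±100 for the full control effect; nearly all actives have a fitted effect of over 55% in size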
* = called active by the depositor; ? = inconclusive; . = not tested or not shown; [ ] = dose if it differs, or a comment. The list is not random: actives were taken first. Their share in the collection is about 14%. Unless noted, calls come from the whole dose curve; as a rule, active = well fitted curve in the direction sought with a large enough effect; inconclusive = small, poorly fitted or top-dose-only effect, or another doubt; inactive = no such curve, though single readings can be large; an effect the other way counts as inactive or inconclusive.

SMILES	HCMV antiviral	Pf growth 48h	Lassa entry inh	HCV inh	Pf growth 96h	Marburg entry inh	HCV inh confirm	HCV cytotox
O=C(COCc1cc(-c2cccs2)on1)NCc1ccc(F)cc1	-2	.	-11%[46.1 µM]	.	.	.	.	.
CC1=C(C)/C(=N/OC(=O)c2cccc([N+](=O)[O-])c2)C=CC1=O	.	?	-18%	7.1µM*	?	?	31µM*	31µM*
CC(C)NC1CCC(Nc2ccnc3cc(Cl)ccc23)CC1 (stereo not given)	?	.	?	2.8µM*	.	2.8µM*	4µM*	-72%
O=C1/C(=C/c2ccccc2)C[C@@]2(O)[C@H]3Cc4ccc(O)c5c4[C@@]2(CCN3CC2CC2)C1O5 (stereo not given in full)	.	.	.	3.2µM*	.	.	6.3µM*	10µM*
CCn1cc(/C=C(\NC(=O)c2ccc(OC)c(OC)c2)C(=O)N2CCOCC2)c2ccccc21	-23	?	.	0%	?	.	.	.
Cc1nnc(CN(C)C(=O)c2cc(COc3ccc(F)cc3Cl)on2)o1	.	107%	1%	17%	32%	?	.	.
Cc1cc(Br)c(S(=O)(=O)NCc2ccncc2)cc1C	-82*	-8%	?	3.2µM*	?	?	2µM*	6.3µM*
Cc1ccc(CNc2ncnc3c2nc2n3CCCC2)cc1	-16	.	-10%[46.1 µM]	.	.	.	.	.
COc1ccc(OC)c(NC(=O)c2ccccc2SC)c1	-35	7%	-5%	8.9µM*	.	?	?	-13%
CCN1CCN(CCCOc2ccc(-c3ccccc3)cc2)CC1	5	-67%	-27%	2.8µM*	21%	?	14µM*	-19%
COc1ccc2c(c1)sc(N)[n+]2Cc1cc(C)cc2cccnc12	?	9.3µM*	?	8.9µM*	?	?	16µM*	?
COc1ccc(/C(C)=N/NC(=O)CNC(=O)COc2ccccc2)c(OC)c1	-35	4%	-6%[46.1 µM]	-15%	2%	21%[46.1 µM]	.	.
CCCCN(C(=O)c1ccc(S(=O)(=O)N(C)c2ccccc2)cc1)c1c(N)n(CCC)c(=O)[nH]c1=O	-9	.	.	19%	.	.	.	.
Cc1cc2ncc(-c3cccc(Br)c3)nc2cc1C	133	.	.	.	.	.	.	.
COc1ccc(S(=O)(=O)NCC(c2cccs2)S(=O)(=O)c2ccccc2)cc1OC (stereo not given)	?	.	-9%[46.1 µM]	.	.	.	.	.
COc1ccc2nc(C)c3cc(C)oc3c2c1	7	12%	0%	8.9µM*	.	2%	22µM*	32%
Cc1cc(SCC(=O)c2ccccc2)n2ncc(-c3ccccc3)c2n1	63	33%	.	?	33%	.	?	51%
O=C1OCc2cc(-c3ccccc3F)ccc21	-11	.	.	.	.	.	.	.
CN1C2CCC1CC(OC(=O)c1ccc(Cl)cc1)C2 (stereo not given)	49	?	-6%	?	1%	-18%	.	.
CCOC(=O)c1cc(OC(=O)c2ccc(Cl)cc2)n(-c2ccccc2)n1	5	.	-4%[46.1 µM]	.	.	22%[46.1 µM]	.	.
O=C(N/N=C1\CCCc2c1[nH]c1ccc(Cl)cc21)c1ccncc1	?	47%	.	3.2µM*	5%	1%	8.9µM*	?
COc1ccc(Cn2c(-c3ccco3)nc3c(c(=O)c4ccccc4n3C)c2=O)cc1	?	11%	.	?	-2%	.	.	.
CCNC(=S)NNC(=O)c1cc(-c2cccc(C)c2)nc2ccccc12	118	-59%	?	-23%	?	-29%	.	.
Cc1cc(N2CCN(C(=O)c3ccco3)CC2)c2ccccc2n1	-13	-5%	.	10%	-41%	.	.	.
CCOC1=C2[C@@H](CN(S(=O)(=O)c3ccc(C)cc3)[C@H]2c2ccccc2F)[C@H]2C(=O)N(C3CCCCC3)C(=O)[C@H]2C1	13	.	.	.	.	.	.	.
SMILES	HCMV antiviral	Pf growth 48h	Lassa entry inh	HCV inh	Pf growth 96h	Marburg entry inh	HCV inh confirm	HCV cytotox
COc1ccc(C(=O)Nc2nc(-c3cccs3)cs2)cc1	-22	-7%	?	?	.	?	22µM*	0.0025µM*
COc1ccc(C(=O)Nn2c(SCC(=O)NC3CCCCC3)nc3ccccc3c2=O)cc1	-3	.	?	4%	?	?	.	.
COc1ccc(NC(=O)CC2C(=O)N(c3ccc(C)cc3)C(=O)N2Cc2ccc(C)cc2)cc1 (stereo not given)	2	.	-2%[46.1 µM]	.	.	-7%[46.1 µM]	.	.
COc1ccc(C(=O)N=c2sc3cc(Cl)ccc3n2C)cc1	22	.	-24%[46.1 µM]	.	.	.	.	.
O=C1/C(=C/c2cccnc2)Oc2cc(OS(=O)(=O)c3ccc(F)cc3)ccc21	6	.	-22%	4.5µM*	?	?	25µM*	-29%
CCCC1=NN(c2ccc([N+](=O)[O-])cc2)C(=O)/C1=C/N(C)C	-9	40%	18%	7%	3%	1%	.	.
COc1ccc(CC2=C(O)c3ccccc3C(=O)C2=O)cc1	-31	-10%	-10%[46.1 µM]	4%	153%	?	.	.
O=C(Nc1nc(-c2ccc(Cl)s2)cs1)c1ccncc1	-77*	-12%	-21%	?	10µM*	?	6.3µM*	?
Cc1nc(-c2cnn(-c3ccccc3)c2)c2cc(C)oc2n1	-26	-19%	-2%	7.1µM*	27%	?	16µM*	46%
Cc1ccc(Cl)cc1N1CCN(C(=O)c2ccc3c(c2)N(Cc2ccccc2)CCS3)CC1	?	.	-1%[46.1 µM]	.	.	0%[46.1 µM]	.	.
O=C(N/N=C/c1ccc[nH]1)c1ccc(Cl)cc1	?	54%	?	5µM*	-5%	-19%	14µM*	14µM*
COc1ccc(C(=O)NCCNc2nc3c(C)cccc3cc2C#N)cc1OC	1	-10%	.	?	?	.	18µM*	26%
Cc1cccc(OCc2ccc(C(=O)N3CCOCC3)o2)c1	55	21%	5%	-9%	-2%	-4%[46.1 µM]	.	.
Cc1ccc(-n2ncc3c(Nc4cccc(Cl)c4)ncnc32)c(C)c1	-21	.	-19%[46.1 µM]	.	.	.	.	.
CCOC(=O)c1ccc(S(=O)(=O)Nc2cc(S(=O)(=O)N3CCOCC3)ccc2O)cc1	-19	.	.	3%	.	.	.	.
Cc1cccc(CN2CCN(CC(=O)NCCCN3CCN(c4ccc(F)cc4)CC3)C2=O)c1	?	?	-12%	5.6µM*	.	?	22µM*	?
CCCn1c(=NC(=O)c2ccco2)c(C(=O)OCC)cc2c(=O)n3ccccc3nc21	-27	-26%	-11%	?	5%	-14%	?	21%
CC1(C(=O)Nc2nnc(C(C)(C)C)s2)Cc2ccccc2C(=O)O1 (stereo not given)	44	-10%	-1%	10%	?	8%	.	.
CCn1nnc(-c2ccccc2NC(=O)C(F)(F)F)n1	19	17%	19%	?	?	9%	?	-17%

Assay outcomes from PubChem.
